Sampled rows, rich in hits. Any-hit rate of the full collection: about 21%.
RORg inh: qHTS for inhibitors of ROR gamma transcriptional activity. Nuclear receptor ROR-gamma (Mus musculus), P51450. Drosophila S2 Gal4-RORgamma UAS-luciferase reporter, 20 h. Potency, µM (series often up to 53.6 µM), inactives show at the top dose activity change, negative = inhibition, actives largely listed as inhibitors. 5.4% of 310,000 active. AID 2551, 2010; further: potency means the concentration at half of the fitted maximal effect; nearly all actives have a fitted effect of over 60% in size
Target sequence (P51450 whole entry, looked up, the tested form may be a part): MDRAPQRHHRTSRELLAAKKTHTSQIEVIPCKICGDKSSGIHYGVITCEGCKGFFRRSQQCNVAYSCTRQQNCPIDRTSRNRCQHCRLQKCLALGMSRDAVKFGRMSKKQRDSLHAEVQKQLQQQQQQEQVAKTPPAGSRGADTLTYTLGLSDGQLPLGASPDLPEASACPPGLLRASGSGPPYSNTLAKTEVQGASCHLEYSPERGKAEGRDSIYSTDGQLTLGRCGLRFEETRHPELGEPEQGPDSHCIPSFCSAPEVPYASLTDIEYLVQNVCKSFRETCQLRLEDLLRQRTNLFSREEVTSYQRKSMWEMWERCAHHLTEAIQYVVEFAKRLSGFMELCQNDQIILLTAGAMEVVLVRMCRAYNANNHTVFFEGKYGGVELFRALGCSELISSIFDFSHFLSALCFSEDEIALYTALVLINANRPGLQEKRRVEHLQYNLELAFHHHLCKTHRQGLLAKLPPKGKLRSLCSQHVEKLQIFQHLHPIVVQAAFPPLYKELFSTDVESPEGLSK
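Using a luciferase readout, inhibitors were identified by reduced reporter activity in Drosophila cells coexpressing a copper-inducible Gal4–ROR gamma fusion and UAS-driven Photinus luciferase, incubated 20 hr after 700 uM copper sulfate.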
ELG1 repair inh: qHTS screen for small molecules that inhibit ELG1-dependent DNA repair in human embryonic kidney (HEK293T) cells expressing luciferase-tagged ELG1; HEK293T ELG1-luciferase reporter, luminescence, 16 h; DNA damage induced by 5-fluorouridine; Potency, µM (highest dose often 46.1 µM), without a hit: top-dose activity change, negative = inhibition, most hits filed as inhibitors; 2.3% of 330,000 active; further: potency means the concentration at half of the fitted maximal effect; nearly all actives have a fitted effect of over 55% in size
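Cells (2,000 per well) received 5-fluorouridine plus test compound or DMSO and were incubated 16 hr at 37 °C, 5% CO2. Luciferase activity was read by luminescence 30 min after ONE-Glo addition; signal suppression marked inhibition of damage-induced ELG1 function.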
DT40 TDP1 no CPT: qHTS for Inhibitors of human tyrosyl-DNA phosphodiesterase 1 (TDP1): qHTS in cells in absence of CPT | Potency, µM (top dose mostly 46.2 µM), for inactives: at the highest dose activity change, negative = growth inhibition, usual class: inhibitors | DT40 Tdp1-/- hTDP1 cells, no CPT, ATP luminescence, 48 h | 15% of 420,000 active; further: potency means the concentration at half of the fitted maximal effect; nearly all actives have a fitted effect of over 55% in size
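Growth of hTDP1-complemented DT40 Tdp1-knockout cells is measured by ATP luminescence after at least 48 hr compound exposure at 37 °C, with DMSO substituting for the 20 nM CPT used in the parallel screen.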
IL1B secr inh: qHTS for Inhibitors of Inflammasome Signaling: IL-1-beta AlphaLISA Primary Screen | THP-1 LPS/ATP IL-1B secretion, AlphaLISA, 16 h; hits give low values | activity change, % at 57.5 µM | 4.7% of 360,000 active; in the data active means activity change below about -50%; inconclusive means mostly about -30% to -49%
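THP-1 cells pretreated 1 hr with compounds (up to 57.5 uM final), then stimulated with LPS (250 ng/mL final) plus ATP (1.25 mM final); secreted IL-1B measured by AlphaLISA after 16 hr, decreased signal indicating inhibition.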
VP16 counter: VP16 counterscreen qHTS for inhibitors of ROR gamma transcriptional activity; 3.5% of 310,000 active; Drosophila S2 Gal4-VP16 UAS-luciferase, luminescence, 20 h; Potency, µM (highest dose often 53.6 µM), for inactives: at the highest dose activity, negative = inhibition, hits mostly inhibitors;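 further: Gal4-VP16 expression switched on by copper sulfate through the metallothionein promoter; potency means the concentration at half of the fitted maximal effect; nearly all actives have a fitted effect of over 50% in size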
TDP1 cell CPT: qHTS for Inhibitors of human tyrosyl-DNA phosphodiesterase 1 (TDP1): qHTS in cells in presence of CPT; Potency, µM (series often up to 46.2 µM), without a hit: top-dose activity change, negative = growth inhibition, most hits filed as inhibitors; 12% of 420,000 active; chicken DT40 Tdp1-/-;hTDP1 cells + 20 nM CPT, ATP luminescence, 48 h; AID 686979, 2013; further: potency means the concentration at half of the fitted maximal effect; nearly all actives have a fitted effect of over 55% in size
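Cell growth measured by CellTiter-Glo luminescence after a minimum 48 h, 37 C compound exposure with 20 nM CPT in Tdp1-knockout DT40 cells stably expressing hTDP1, seeded 400/well; qHTS titration format.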
* = called active by the depositor; ? = inconclusive; / = no result shown; [ ] = remark or other dose. Unless noted, the call rests on the fitted dose curve; in most records, active means well fitted curve in the direction sought with a large enough effect; inconclusive means small, poorly fitted or top-dose-only effect, or another doubt; inactive means no such curve, though single readings can be large; an effect the other way counts as inactive or inconclusive. On the % scale 0 is the no-effect control and ±100 the full control effect.

SMILES | RORg inh | ELG1 repair inh | DT40 TDP1 no CPT | IL1B secr inh | VP16 counter | TDP1 cell CPT
C=CCN(c1ccccc1)S(=O)(=O)c1cccc(C(=O)N2CCCC2)c1 | / | ? | 18µM* | 7 | / | 16µM*
COc1ccc(C2=NCN(c3ccc(C)cc3)C(=S)N2)cc1 | -43% | ? | ? | -15 | 2.8µM* | -26%
CCOc1ccc(S(=O)(=O)NCCC(=O)Nc2cccc(C(=O)OC)c2)cc1 | 24% | ? | -22% | -74* | ? | 0%
O=C(Nc1ccc(Br)cc1F)c1ncoc1-c1ccco1 | / | / | -31% | / | / | -24%
Cc1ccc(CN2CCC(c3nc4ccc(Cl)cc4[nH]3)CC2)cc1 | -13% | ? | 16µM* | / | -4% | 16µM*
O=C(c1cccs1)N1CCCc2cc(NS(=O)(=O)c3ccc(F)cc3F)ccc21 | / | / | 9.2µM* | / | / | 21µM*
C=C1CCC(=O)C(C)CCC2C1CC2(C)C (stereo unspecified) | -18% | / | -4% | / | 6% | 3%
COC(=O)C1=C(C)N(c2ccc(OC)c(OC)c2)C(=O)/C1=C\c1ccco1 | ? | ? | -12% | 11 | 4% | ?
COc1ccc(Cn2c(=O)[nH]c3cc(C(=O)NCCCN4CCCCCC4)ccc3c2=O)cc1 | -2% | 9% | ? | ? | 0% | 11%
CC1(OC(=O)CCc2ccccc2)C(=O)C=C2C=C(c3ccc(C#N)cc3)N(CC3CC3)C=C2C1=O (stereo unspecified) | -15% | 10% | ? | -16 | -1% | 15µM*
Cc1ccc(C)c(S(=O)(=O)c2nnn3c2nc(NCc2ccc4c(c2)OCO4)c2sccc23)c1 | / | / | ? | / | / | 18µM*
CCCNC(=O)c1ccc2c(=O)n(Cc3ccco3)c(=S)[nH]c2c1 | 11% | -10% | -19% | 14 | -7% | 1%
CN1C2CCC1CC(NC(=O)c1cccc(C(F)(F)F)c1)C2 (stereo unspecified) | 4% | 1% | 0% | -12 | -3% | -6%
O=Cc1ccc(O)cc1 | / | / | -2% | / | / | 1%
Cn1c(=O)c2cc(NC(=S)NCc3ccccc3F)ccc2n1Cc1ccccc1 | / | / | 15µM* | -14 | / | 16µM*
Cc1ccc(S(=O)(=O)c2nnn3c2nc(NCc2ccc4c(c2)OCO4)c2sccc23)cc1C | / | / | 23µM* | / | / | ?
COc1cc(CC(=O)NCc2ccc3c(c2)OCO3)cc(OC)c1OC | 21% | 0% | -20% | 1 | -3% | -25%
O=C(NC(=S)Nc1ccccc1Cl)C1CC1 | ? | ? | 11% | 14 | 11µM* | -11%
CCCCCCNS(=O)(=O)c1ccc(Cl)s1 | 8% | 7% | ? | 1 | -23% | -15%
CC(C)[C@H](NC(=O)c1cccc(S(=O)(=O)N2CCOCC2)c1)C(=O)OCC(=O)Nc1cccc(Br)c1 | / | / | -27% | 50 | / | -27%
Cc1cccc(NCc2ccccc2O)n1 | 25% | ? | -21% | ? | -5% | -26%
O=C(c1cnn2c(C(F)(F)F)cc(-c3cccs3)nc12)N1CCN(C(c2ccccc2)c2ccccc2)CC1 | ? | 5.8µM* | 13µM* | -29 | -3% | 9.2µM*
N/C(Cc1ccc([N+](=O)[O-])cc1)=N\OC(=O)c1ccc2ccccc2c1 | ? | ? | ? | 3 | -13% | 9.2µM*
COc1ccc(N/N=C(\C#N)C(N)=O)cc1 | 15% | ? | -1% | -15 | 19% | 11%
O=C(NCCc1ccccn1)c1nc(Cn2cc(Br)cn2)no1 | 19% | 3% | 9% | 6 | 0% | 3%
SMILES | RORg inh | ELG1 repair inh | DT40 TDP1 no CPT | IL1B secr inh | VP16 counter | TDP1 cell CPT
COCCn1c(C)cc(C2=NNC(=Nc3ccc(Cl)cc3Cl)SC2)c1C | -1% | 0% | ? | -5 | -4% | ?
C=C(C)CNC(=S)N/N=C1\CCCCc2ccccc21 | 1.4µM* | -13% | ? | 26 | 1.8µM* | ?
O=C(O)Cc1cccc(OCCCN(Cc2cccc(C(F)(F)F)c2Cl)CC(c2ccccc2)c2ccccc2)c1 | -31% | / | / | / | ? | /
Clc1ccc(OCc2nc3ccccc3[nH]2)cc1 | ? | ? | ? | -51* | -3% | 4%
NS(=O)(=O)c1ccc(CCNC(=O)c2ccc[nH]c2=S)cc1 | ? | 4% | -2% | 36 | 11µM* | 22%
Clc1ccc2nc(-c3ccccn3)c(Nc3ccc4c(c3)OCO4)n2c1 | 7.9µM* | ? | 21µM* | 6 | ? | ?
CC(=O)c1ccc(F)c(-c2cc(C)cc3c2OC(CNC(=O)c2ccnn2C)C3)c1 (stereo unspecified) | / | / | -25% | / | / | 23%[9.04 µM]
COc1ccc(C(=S)N2CCOCC2)cc1OS(=O)(=O)c1ccc(Br)cc1 | 14% | ? | ? | -7 | -5% | ?
CCOc1ccccc1-c1nnc2n1N=C(c1c(OC)cccc1OC)CS2 | -16% | / | / | / | 6% | /
CSc1cccc(NS(=O)(=O)c2ccc3c(c2)oc(=O)n3C)c1 | 0% | ? | ? | 11 | -11% | 23µM*
Cc1ccc(CNC(=O)CNC(=S)N(Cc2ccccc2)Cc2ccccc2F)cc1 | -31% | -14% | ? | -69* | -7% | -20%
COc1ccc2oc(C)c(C(=O)c3ccc(C)cc3)c2c1 | 23% | 28% | ? | -12 | ? | -11%
COc1c2c(c(C(=O)/C=C/C(C)=C/c3ccccc3)c3c1OCO3)CCN(C)C2 | 10% | / | -18%[9.04 µM] | / | -12% | -9%[9.04 µM]
Cn1c(N)c(C(=O)COC(=O)c2ccc(OC(F)F)cc2)c(=O)n(C)c1=O | / | 0% | ? | 0 | / | -6%
O=[N+]([O-])c1cc2c(cc1/C=N\NS(=O)(=O)c1ccccc1)OCO2 | ? | 3% | ? | -12 | -7%[0.365 µM] | 9.2µM*
CCCOP(=O)(c1ccc(N(C)C)cc1)C(O)c1ccccc1OC (stereo unspecified) | 11%[10 µM] | 2% | ? | -15 | 1% | -7%
CCc1ccc(-c2cc(C)no2)cc1S(=O)(=O)NCc1ccccc1OC | -10% | ? | -30% | -13 | -1% | ?
Nc1nc(Nc2cccc(F)c2)nc2ccccc12 | 22% | ? | 18µM* | -111* | -3% | 18µM*
S=C(NC1CCCCC1)N(CCc1nc2ccccc2[nH]1)C1CCCC1 | -120% | 23µM* | ? | ? | ? | ?
CNC(=S)NN=C(C)c1ccc(OC)cc1O | / | / | 0.012µM* | -76* | / | 0.016µM*
CSc1ncccc1C(=O)NC(C)CCc1ccccc1 (stereo unspecified) | -10% | -18% | -21% | -10 | 3% | -8%

Screening data (PubChem)
